Assay results published in PubChem BioAssay.
Active and inactive are the calls of the source.

Columns and labels:
[1] = system: PRMT1 (protein arginine N-methyltransferase 1); test: small molecules binding arginine methyltransferase PRMT1 – biochemical, small-molecule microarray, 635 nm fluorescence, primary screen (AID 1088); conditions: higher = more signal;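 also: binding of Prmt1 protein to compounds spotted on small-molecule microarray slides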
[2] = growth effects on S. cerevisiae YJM789 – YJM789 clinical isolate, OD600, 24 h, basal, primary screen (AID 1089); conditions: higher = more signal, called active from +8 up or from −8 down;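 also: growth of clinical yeast isolate S. cerevisiae YJM 789 seeded 1000 cells per well; test concentration not given here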
[3] = S. pombe growth modifiers, basal conditions – strain 972, OD600, 24 h, no modulator, primary screen (AID 1090);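 also: basal condition with compound alone and no growth modifier present; test concentration not given here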; conditions: S. pombe 972 growth, higher = more signal, called active from +8 up or from −8 down
[4] = budding yeast growth modifiers under rapamycin – strain BY4716, OD600, 96 h, primary screen (AID 1091); also: test concentration not given here; conditions: S. cerevisiae BY4716 + rapamycin, higher = more signal, called active from +8 up or from −8 down
[5] = target: Torsin-1A-interacting protein 2 (Homo sapiens) (UniProt Q8NFQ8); test: small molecules binding lysate-expressed LULL1 – cell lysate, human LULL1 lysate, 635/667 nm fluorescence, primary screen (AID 1092); conditions: small-molecule microarray, hLULL1 lysate binding, 635 nm fluorescence; higher = more signal;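 also: probe is lysate of COS7 cells overexpressing human LULL1; score merges per-feature 667 nm fluorescence with signal-to-noise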
Chain of Torsin-1A-interacting protein 2 (Homo sapiens) (Q8NFQ8 whole entry, looked up): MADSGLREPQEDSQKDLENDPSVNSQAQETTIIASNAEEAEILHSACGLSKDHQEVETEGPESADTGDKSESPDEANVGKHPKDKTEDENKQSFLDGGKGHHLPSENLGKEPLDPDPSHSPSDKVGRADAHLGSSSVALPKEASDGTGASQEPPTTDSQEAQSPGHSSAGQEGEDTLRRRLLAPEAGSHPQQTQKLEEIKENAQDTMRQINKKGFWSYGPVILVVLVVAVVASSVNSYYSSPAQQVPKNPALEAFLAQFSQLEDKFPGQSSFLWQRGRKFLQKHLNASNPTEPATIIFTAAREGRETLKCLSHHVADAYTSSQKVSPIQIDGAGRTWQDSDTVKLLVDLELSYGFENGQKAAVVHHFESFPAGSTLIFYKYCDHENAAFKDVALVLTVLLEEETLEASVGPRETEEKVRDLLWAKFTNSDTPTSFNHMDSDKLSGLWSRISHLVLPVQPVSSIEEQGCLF

[6] = optical density change of DRC41 E. coli – strain DRC41, OD650, 24 h, E. coli filamentation project, primary screen (AID 1093);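 also: MC1000 strain lacking acrAB efflux and sulA so SOS filamentation is blocked; test concentration not given here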; conditions: E. coli DRC41 growth, higher = more signal, called active from +8 up or from −8 down
[7] = probe aLefty2 binding to arrayed compounds – biochemical, biotinylated probe, 635/667 nm fluorescence, primary screen (AID 1094); conditions: small-molecule microarray, higher = more signal;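 also: score merges spot fluorescence near 667 nm with spot signal-to-noise ratio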
[8] = system: Noggin (protein binding on small-molecule microarray); test: small molecules binding Noggin protein – biochemical, 635/667 nm fluorescence, primary screen (AID 1095); conditions: 635 nm fluorescence, higher = more signal;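 also: score merges 667 nm feature fluorescence with signal to noise over triplicate slides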
[9] = target: Neurogenic locus notch homolog protein 3 (Homo sapiens) (UniProt Q9UM47); test: small molecules binding NOTCH3 protein – biochemical, 635/667 nm fluorescence, primary screen (AID 1096); conditions: small-molecule microarray, 635 nm fluorescence, higher = more signal
Chain of Neurogenic locus notch homolog protein 3 (Homo sapiens) (Q9UM47 whole entry, looked up): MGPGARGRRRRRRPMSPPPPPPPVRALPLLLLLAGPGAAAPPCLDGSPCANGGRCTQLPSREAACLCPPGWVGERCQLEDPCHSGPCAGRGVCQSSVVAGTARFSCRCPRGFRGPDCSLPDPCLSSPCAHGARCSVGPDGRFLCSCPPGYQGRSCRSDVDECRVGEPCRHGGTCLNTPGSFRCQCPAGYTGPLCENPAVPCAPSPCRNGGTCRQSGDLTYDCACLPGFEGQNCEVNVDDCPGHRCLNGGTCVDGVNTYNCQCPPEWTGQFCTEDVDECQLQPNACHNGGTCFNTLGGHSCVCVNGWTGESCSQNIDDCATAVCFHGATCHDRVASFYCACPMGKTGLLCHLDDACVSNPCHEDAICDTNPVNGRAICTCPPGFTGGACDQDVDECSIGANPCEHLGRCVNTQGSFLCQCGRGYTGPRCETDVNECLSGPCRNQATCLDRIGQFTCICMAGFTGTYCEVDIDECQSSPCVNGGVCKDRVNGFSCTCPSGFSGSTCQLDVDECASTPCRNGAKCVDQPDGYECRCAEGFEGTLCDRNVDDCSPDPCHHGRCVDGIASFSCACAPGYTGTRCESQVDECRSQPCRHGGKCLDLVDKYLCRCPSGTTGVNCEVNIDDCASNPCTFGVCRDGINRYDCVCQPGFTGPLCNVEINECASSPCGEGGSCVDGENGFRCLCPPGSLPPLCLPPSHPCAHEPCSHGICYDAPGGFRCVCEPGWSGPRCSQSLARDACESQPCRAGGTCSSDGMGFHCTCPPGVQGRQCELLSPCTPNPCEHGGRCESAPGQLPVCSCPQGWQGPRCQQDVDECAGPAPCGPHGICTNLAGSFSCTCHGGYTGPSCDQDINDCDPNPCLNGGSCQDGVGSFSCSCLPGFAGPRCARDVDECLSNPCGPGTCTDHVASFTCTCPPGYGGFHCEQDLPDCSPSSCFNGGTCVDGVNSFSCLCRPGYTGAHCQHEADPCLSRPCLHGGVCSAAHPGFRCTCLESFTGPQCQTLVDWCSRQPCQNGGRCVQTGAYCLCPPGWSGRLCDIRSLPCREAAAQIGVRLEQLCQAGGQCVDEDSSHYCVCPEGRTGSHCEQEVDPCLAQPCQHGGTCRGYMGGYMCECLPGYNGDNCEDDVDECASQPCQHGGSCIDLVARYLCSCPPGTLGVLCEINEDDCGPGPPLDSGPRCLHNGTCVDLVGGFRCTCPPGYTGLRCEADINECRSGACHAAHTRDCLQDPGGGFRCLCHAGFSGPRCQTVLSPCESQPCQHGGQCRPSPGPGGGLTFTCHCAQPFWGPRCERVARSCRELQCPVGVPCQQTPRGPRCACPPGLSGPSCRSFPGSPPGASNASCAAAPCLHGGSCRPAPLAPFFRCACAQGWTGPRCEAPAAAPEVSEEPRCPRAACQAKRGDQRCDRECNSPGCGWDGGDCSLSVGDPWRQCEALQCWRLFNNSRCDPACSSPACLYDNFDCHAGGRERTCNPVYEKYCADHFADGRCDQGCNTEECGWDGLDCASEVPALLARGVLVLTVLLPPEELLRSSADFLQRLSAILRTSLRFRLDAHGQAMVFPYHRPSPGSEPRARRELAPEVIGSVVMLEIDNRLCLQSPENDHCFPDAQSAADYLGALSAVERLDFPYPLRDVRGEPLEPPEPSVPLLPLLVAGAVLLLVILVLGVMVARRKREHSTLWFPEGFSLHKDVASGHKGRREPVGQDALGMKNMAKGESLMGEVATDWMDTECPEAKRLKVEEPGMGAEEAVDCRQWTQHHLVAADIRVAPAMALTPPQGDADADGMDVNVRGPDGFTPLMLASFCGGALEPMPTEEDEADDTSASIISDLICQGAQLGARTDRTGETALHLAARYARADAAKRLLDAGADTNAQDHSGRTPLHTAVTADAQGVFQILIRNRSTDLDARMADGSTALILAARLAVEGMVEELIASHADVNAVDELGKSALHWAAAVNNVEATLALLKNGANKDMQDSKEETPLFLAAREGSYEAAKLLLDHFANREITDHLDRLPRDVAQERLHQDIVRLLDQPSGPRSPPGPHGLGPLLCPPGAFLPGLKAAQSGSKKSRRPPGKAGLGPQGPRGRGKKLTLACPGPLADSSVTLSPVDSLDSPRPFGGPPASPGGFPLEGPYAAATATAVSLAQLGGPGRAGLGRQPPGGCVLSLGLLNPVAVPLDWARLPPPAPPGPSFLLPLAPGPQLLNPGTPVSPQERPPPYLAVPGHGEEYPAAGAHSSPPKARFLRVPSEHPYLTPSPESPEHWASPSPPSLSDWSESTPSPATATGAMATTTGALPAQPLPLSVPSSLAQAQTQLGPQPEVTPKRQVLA

[10] = probe aEGFR binding to arrayed compounds – biochemical, biotinylated probe, 635/667 nm fluorescence, primary screen (AID 1097); conditions: small-molecule microarray, higher = more signal;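 also: probe is a biotinylated anti-EGFR antibody binding compounds printed on slides; score combines fluorescence near 667 nm and signal to noise of each spot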

Row | Compound | composite z-score [1] | z-score [2] | z-score [3] | z-score [4] | composite z-score [5] | z-score [6] | composite z-score [7] | composite z-score [8] | composite z-score [9] | composite z-score [10]
1 | COC(=O)C[C@H]1O[C@]2(C(=O)N(C)c3ccccc32)[C@@H](C)[C@@H]1[Si](C)(C)F | 1.54 | -2.06 (inactive) | -1.29 (inactive) | -0.922 (inactive) | 2.24 | 1.64 (inactive) | -0.168 | 1.86 | 0.59 | -0.132
2 | CCOC(=O)C[C@H]1[C@H](OC(=O)c2ccc(-c3ccccc3)cc2)[C@@H](NC(=O)Cc2ccc(OC)cc2)c2cc(OCCCO)ccc2N1C(=O)c1ccccc1 | -0.15 | 0.359 (inactive) | 0.822 (inactive) | 0.72 (inactive) | 0.905 | -0.69 (inactive) | 0.044 | 0.763 | 0.238 | -0.122
3 | CN(C)CCCCCCNC(=O)[C@H]1C[C@H]2C(=O)N3CCC[C@H]3C(=O)N2[C@H]1c1ccc(O)cc1 | 1.53 | -0.389 (inactive) | -1.4 (inactive) | 0.24 (inactive) | 2.9 | 1.95 (inactive) | 0.172 | 1.74 | 1.07 | 0.475
4 | CO[C@H]1O[C@H](CO)[C@@H](OC(=O)Nc2ccc(Oc3ccccc3)cc2)[C@H](OC(=O)Nc2ccc3c(c2)OCO3)[C@H]1OC(=O)Nc1ccc2c(c1)OCO2 | 1.53 | 1.57 (inactive) | 1.02 (inactive) | 2.07 (inactive) | 2.42 | 2 (inactive) | 0.25 | 0.39 | 1.02 | 0.166
5 | O=C1O[C@H](c2ccccc2)[C@H](c2ccccc2)N2[C@H]1[C@@H](C(=O)N1CCCCCCC1)[C@]1(C(=O)Nc3ccc(C#CCCO)cc31)[C@H]2c1ccccc1OCCO | 1.55 | 2.09 (inactive) | -13.6 (active) | 4.15 (inactive) | 5.15 | 0.689 (inactive) | 1.96 | 2.41 | 1.01 | 1.34
6 | CC(C)C[C@@H]1NC(=O)[C@@H]2C[C@H](C(=O)O)[C@H](c3cccc(OCCO)c3)N2C1=O | 0.64 | -0.19 (inactive) | -0.734 (inactive) | -0.56 (inactive) | 1.89 | 1.06 (inactive) | -0.173 | -0.0135 | -0.155 | -0.229
7 | C=CCN1C(=O)[C@@]2(CC=C)N=C(c3ccc(OCCCO)cc3)O[C@H]2c2ccccc21 | 1.54 | -3.69 (inactive) | -4.72 (inactive) | 0.764 (inactive) | 3.6 | 1.47 (inactive) | 0.357 | 1.33 | 0.874 | 0.297
8 | COCCOC(=O)N1C(=O)[C@@]2(c3cc(C#CCCO)ccc31)[C@H](C(=O)N1CCCCCCC1)[C@H]1C(=O)O[C@H](c3ccccc3)[C@H](c3ccccc3)N1[C@@H]2c1ccc(OCCO)cc1 | 1.51 | 1.33 (inactive) | 1.3 (inactive) | 2.08 (inactive) | 3.52 | 0.584 (inactive) | 1.53 | 1.55 | 0.93 | 1.04
9 | CC(C)NC(=O)[C@@]1(c2ccc([N+](=O)[O-])cc2)CC(=O)N(C2CCCCC2)[C@@H]1c1ccc(CO)cc1I | 1.03 | 0.719 (inactive) | 0.475 (inactive) | 2.6 (inactive) | 2.33 | 1.21 (inactive) | 0.134 | -0.941 | -0.0996 | -0.0185
10 | CCCc1cc2c(n1Cc1cc(F)cc(F)c1)C(C)C1CN(C(=O)c3ccccc3)C(C)(C(=O)OC)C21 (stereo not given) | 0.497 | 0.149 (inactive) | 0.744 (inactive) | 0.734 (inactive) | 3.11 | -0.738 (inactive) | 1.02 | -0.266 | 1.03 | 0.249
11 | [N-]=[N+]=NCc1ccccc1C[C@]1(C(=O)N2CCCCC2)N=C(c2ccc(OCCCO)cc2)O[C@H]1c1ccccc1N=[N+]=[N-] | 1.57 | -0.912 (inactive) | -0.371 (inactive) | 6.08 (inactive) | 3.09 | -0.442 (inactive) | 0.202 | -0.112 | 1.07 | 0.262
12 | CCOC(=O)C[C@H]1[C@H](OC(=O)c2ccc(C(=O)c3ccccc3)cc2)[C@@H](NC(=O)c2ccc3ccccc3c2)c2cc(OCCCO)ccc2N1C(=O)Cc1ccc(OC)cc1 | 0.789 | -0.0229 (inactive) | 0.713 (inactive) | 0.118 (inactive) | 1.43 | 0.458 (inactive) | 0.0633 | 0.0199 | 0.479 | -0.0688
13 | CCCCCN1CC=CC23O[C@@H]4C=CCCOC(=O)C4[C@H]2C(=O)N(CCCCCO)[C@@H]3C1=O (stereo not given in full) | -0.192 | -0.286 (inactive) | -0.772 (inactive) | -0.255 (inactive) | 2.3 | 0.764 (inactive) | -0.0288 | -0.589 | -0.147 | -0.203
14 | C=CCN1C(=O)[C@]2(O[C@H](CCn3cc([C@H](O)c4ccccc4)nn3)[C@@H]([Si](C)(C)c3ccc(OC)cc3)[C@@H]2C)c2ccccc21 | 0.267 | -1.25 (inactive) | 0.0123 (inactive) | -0.198 (inactive) | 0.41 | -0.68 (inactive) | -0.113 | -0.308 | 0.183 | -0.145
15 | COCCOC(=O)N1C(=O)[C@@]2(c3cc(C#CCC(C(=O)OC)C(=O)OC)ccc31)[C@H](c1ccccc1OCCO)N1[C@H](c3ccccc3)[C@H](c3ccccc3)OC(=O)[C@H]1[C@@H]2C(=O)N1CCN(c2ncccn2)CC1 | 1.54 | 2.01 (inactive) | 2.65 (inactive) | 7.01 (inactive) | 3.09 | 0.998 (inactive) | -0.0557 | 1.28 | 1.08 | 0.032
16 | COC(=O)c1c(CC[C@@H](CO)NC(=O)NCCn2cc(C3(O)CCCC3)nn2)oc(C(C)=O)c1C(=O)OC | 0.463 | -0.539 (inactive) | -0.263 (inactive) | -0.0147 (inactive) | 3.24 | -0.918 (inactive) | -0.23 | 0.0587 | -0.33 | -0.0778
17 | CC(=O)NCCCC[C@@H]1NC(=O)[C@H]2C[C@@H](C(=O)NCCCCCCNC(=O)CS)[C@@H](c3ccc(O)cc3)N2C1=O | 1.15 | 1.2 (inactive) | 0.686 (inactive) | 0.983 (inactive) | 3.13 | 0.189 (inactive) | 0.0283 | -0.773 | -0.372 | -0.258
18 | COC(=O)C(CC#Cc1ccc2c(c1)[C@]1(C(=O)N2)[C@H](c2ccc(OCCO)cc2)N2[C@H](c3ccccc3)[C@H](c3ccccc3)OC(=O)[C@H]2[C@@H]1C(=O)N1CCc2cc(OC)c(OC)cc2C1)C(=O)OC | 1.57 | 2.12 (inactive) | 1.74 (inactive) | 5.14 (inactive) | 3.34 | 0.49 (inactive) | 0.365 | -1.11 | 1.07 | 0.169
19 | C=CC[C@@]1(C(=O)NCCN2CCOCC2)N=C(c2ccc(OCCCO)cc2)O[C@@H]1c1ccccc1N=[N+]=[N-] | 0.513 | 0.658 (inactive) | -0.211 (inactive) | 0.408 (inactive) | 2.03 | -0.0403 (inactive) | 0.293 | 0.26 | -0.483 | 0.38
20 | COC(=O)[C@@]1(Cc2ccccc2)N=C(c2ccc(OCCCO)cc2)O[C@H]1c1ccccc1 | 1.31 | -0.774 (inactive) | -1.99 (inactive) | 3.21 (inactive) | 2.05 | 1.55 (inactive) | 0.116 | 0.0302 | 0.107 | -0.123
21 | CN(C)C(=O)[C@]1(Cc2ccccc2N=[N+]=[N-])N=C(c2ccc(OCCCO)cc2)O[C@@H]1c1ccccc1N=[N+]=[N-] | 1.55 | -2.43 (inactive) | -2.73 (inactive) | 4.05 (inactive) | 3.2 | 0.799 (inactive) | 0.191 | 0.923 | 1.07 | -0.0111
22 | COCCCNC(=O)[C@@]1(C)c2ccccc2C(=O)N(C(C)C)[C@H]1c1ccc(CO)cc1 | 1.53 | 0.564 (inactive) | -0.162 (inactive) | 0.642 (inactive) | 1.6 | -0.636 (inactive) | -0.136 | 0.571 | 0.473 | 0.0004
23 | COc1cc2c(cc1OC)CN(C(=O)[C@H]1[C@@H]3C(=O)O[C@@H](c4ccccc4)[C@@H](c4ccccc4)N3[C@@H](c3ccc(O)cc3)[C@]13C(=O)Nc1ccc(C#CCCO)cc13)CC2 | 1.56 | 1 (inactive) | -0.0822 (inactive) | 1.91 (inactive) | 2.44 | 1.32 (inactive) | -0.145 | 0.837 | 0.434 | -0.152
24 | C=CCOC(=O)[C@H]1[C@@H]2C(=O)O[C@@H](c3ccccc3)[C@@H](c3ccccc3)N2[C@@H](c2ccc(OCCOC(=O)[C@H]3C[C@H]4C(=O)N[C@@H](CCCCNC(C)=O)C(=O)N4[C@H]3c3cccc(OCCO)c3)cc2)[C@]12C(=O)Nc1ccccc12 | 1.55 | 0.17 (inactive) | 1.11 (inactive) | 2.59 (inactive) | 3.05 | 0.272 (inactive) | -0.0865 | 0.664 | 0.879 | -0.0996
25 | CC(C)(C)OC(=O)CC[C@]1(C(=O)N2CCOCC2)N=C(c2ccc(OCCCO)cc2)O[C@H]1c1ccccc1N=[N+]=[N-] | 1.28 | -0.54 (inactive) | -0.496 (inactive) | -0.531 (inactive) | 3.25 | 1.57 (inactive) | 0.124 | 0.356 | 0.671 | 0.0552
